# Shown is part of a subset that was picked to be rich in hits.
# Cruzain Triton: inhibitors of Trypanosoma cruzi cruzain with detergent; purified cruzain, Z-FR-AMC fluorescence, 0.01% Triton; Potency, µM, without a hit: max response, negative = inhibition, most hits filed as inhibitors; 0.43% of 200,000 active;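 note: plate controls were neutral wells for no effect and buffer without enzyme for full effect; nearly all actives have a fitted effect of over 40% in size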
# Target sequence (P25779 123-467 limits assumed): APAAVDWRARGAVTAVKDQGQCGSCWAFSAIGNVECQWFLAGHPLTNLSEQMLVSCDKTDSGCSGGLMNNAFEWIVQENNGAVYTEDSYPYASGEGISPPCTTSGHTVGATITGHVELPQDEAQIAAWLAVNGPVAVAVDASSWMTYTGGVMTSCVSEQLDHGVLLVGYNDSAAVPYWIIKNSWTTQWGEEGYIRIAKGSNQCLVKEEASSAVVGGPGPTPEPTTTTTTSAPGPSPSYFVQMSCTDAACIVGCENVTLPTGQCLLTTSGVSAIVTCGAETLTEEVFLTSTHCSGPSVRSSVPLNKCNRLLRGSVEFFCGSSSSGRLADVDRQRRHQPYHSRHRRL
#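 Purified cruzain (1.5 nM final) was preincubated with compounds for 15 min at room temperature in 100 mM sodium acetate pH 5.5, 5 mM DTT, 0.01% Triton X-100. Reaction started with 2 uM Z-FR-AMC; AMC fluorescence change over 60 s gave activity.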
# NS1 function inh: inhibitors of influenza NS1 protein function; Potency, µM (doses to about 46.1 µM), without a hit: at the top dose activity, positive = more growth; 0.4% of 270,000 active; AID 2326; calls by dose curve; note: actives are rising curves; nearly all actives have a fitted effect of over 50% in size
#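 Read-out: OD600 growth recovery of NS1-expressing budding yeast. Cells grown overnight at 30C in -URA glucose medium, washed, resuspended and diluted 1:100 in 2% galactose assay medium, pH 6.0. Same strain lacking NS1 served as positive control.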
# Cruzain noTriton: blocks cruzain activity in detergent-free assay. purified cruzain, Z-FR-AMC fluorescence, no detergent. Potency, µM, inactives show max response, negative = inhibition, most hits filed as inhibitors. 2.3% of 200,000 active;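 note: plate controls were enzyme without inhibitor for no effect and buffer without enzyme for full effect; nearly all actives have a fitted effect of over 40% in size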
#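 Purified cruzain at 1.5 nM, pre-incubated 15 min with compound at room temperature in 100 mM sodium acetate pH 5.5, 5 mM DTT, 0.00005% Triton X-100. Reaction started with 2 uM Z-FR-AMC; AMC fluorescence increase over 60 s gives rate.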
# * marks the source's active call; other numbers are inactive results; ? = inconclusive; . = no result shown. Unless noted, calls come from the whole dose curve; as a rule, active = well fitted curve in the direction sought with a large enough effect; inconclusive = small, poorly fitted or top-dose-only effect, or another doubt; inactive = no such curve, though single readings can be large; an effect the other way counts as inactive or inconclusive. Potency is the fitted concentration of half-maximal effect.
SMILES,Cruzain Triton,NS1 function inh,Cruzain noTriton
Cc1cc(C)cc(-n2c(SCC(=O)NCc3ccc4c(c3)OCO4)nc3ccccc3c2=O)c1,-2%,4%,?
C[C@H](NC(=O)c1ccccc1Cl)C(=O)OC(C(=O)Nc1cc(C(F)(F)F)ccc1Cl)c1ccccc1 (stereo not given in full),?,25%,-30%
CN(Cc1ccccc1)C(=O)[C@H](Cc1ccc2ccccc2c1)NC(=O)[C@@H]1CCCN1C(=O)Nc1ccccc1[N+](=O)[O-],2%,.,5%
CCOC(=O)c1ccc(N2C(=O)c3[nH]nc(-c4ccccc4)c3C2c2ccc(CC)cc2)cc1 (stereo not given),-4%,.,13µM*
CCN(c1ccc(C)cc1)S(=O)(=O)c1nnc(NC(=O)C2CCCCC2)s1,-3%,.,23%
Cc1ccc(-c2csc(NC(=O)C3CCN(S(=O)(=O)c4cccs4)CC3)n2)cc1,-4%,13%,?
CCOC(=O)c1c(C)[nH]c(C=O)c1Cc1cccc(Cl)c1,-8%,-9%,-6%
COc1cccc(C2C(C(=O)c3sc(C)nc3C)=C(O)C(=O)N2CCN(C)C)c1OC (stereo not given),-10%,8.9µM*,-10%
Cc1csc(SCC(=O)Nc2cccc(S(=O)(=O)N3CCCC3)c2)n1,3%,-2%,-2%
CCc1ccccc1N(CC)C(=O)Cn1nc(Cc2ccncc2)c2ccccc2c1=O,-4%,.,7%
CCC1(O)CC2CN(CCc3c([nH]c4ccccc34)[C@@](C(=O)OC)(c3cc4c(cc3OC)N(C)C3[C@]45CCN4CC=C[C@@](CC)([C@@H](OC(C)=O)[C@]3(O)C(=O)OC)[C@H]45)C2)C1 (stereo not given in full),-3%,16%,8%
CC1=C2C(=COC(C)C2C)C(=O)C(C(=O)O)=C1O (stereo not given),-3%,.,0%
COc1cc(/C(C)=N\NC(N)=S)cc(OC)c1OC,5µM*,7%,1.3µM*
Nc1ccc(N(CCO)CCO)cc1,.,2%,.
O=C(O)C(Cc1ccccc1)N1C(=O)/C(=C/c2cccc3ccccc23)SC1=S (stereo not given),32µM*,-22%,?
O=c1[nH]c2[nH]c(=S)[nH]c(=S)c2[nH]1,2%,6%,3%
COc1ccc(-n2c(=S)[nH]c3cc(C(=O)NCCCN4CCOCC4)ccc3c2=O)cc1OC,.,7%,.
CC1CCc2c(sc(NC(=O)CSc3ncn[nH]3)c2C#N)C1 (stereo not given),.,-17%,.
C=Cc1ccc(COc2ccc3oc(-c4ccccc4)c(C(=O)OCC)c3c2)cc1,-6%,.,32µM*
Cc1ccc(S(=O)(=O)N/N=c2\oc3ccccc3cc2C(=O)Nc2cccc(C)c2)cc1,-2%,7%,7.9µM*
CCc1ccc(NCc2cc3ccc(OC)cc3n(CC(=O)Nc3c(C)cc(C)cc3C)c2=O)cc1,-2%,.,3%
CCOc1ccc(NC(=O)c2c(NC(=O)c3ccccc3F)sc3c2CCC3)cc1,1%,.,1%
COc1ccccc1CCNC(=O)Cc1ccc(NC(=O)N2CCSc3ncccc32)cc1,-15%,.,0%
COc1cc(/C=N/NC(N)=S)ccc1OC(=O)c1ccc(C)cc1,4.5µM*,-7%,2.5µM*
Cn1ccnc1SCC(=O)c1cccc(C(F)(F)F)c1,.,1%,.
SMILES,Cruzain Triton,NS1 function inh,Cruzain noTriton
O=C(O)/C=C\C(=O)Nc1ccc2c(c1)-c1ccccc1C2,1%,0%,-7%
Cc1ccc(NS(=O)(=O)c2cc([N+](=O)[O-])ccc2NNC(=S)Nc2cc(C)ccc2C)c(C)c1,-10%,13µM*,?
Cc1nc2cnc(Nc3ccccc3)nc2n(Cc2cccs2)c1=O,1%,.,1%
C=CCn1c(SCc2nc3ccccc3c(=O)[nH]2)nc2sc3c(c2c1=O)CCCC3,.,3%,.
CCCCNc1nc(C)nc2c1nc(-c1ccccc1)n2CC1CCN(C)CC1,-11%,.,-2%
CCCCCOc1ccccc1CN1C(=O)C(=O)c2cc(C)ccc21,-1%,.,0%
Cc1cccc(C)c1NC(=O)COc1ccc2c(C)c(Cc3ccccc3)c(=O)oc2c1C,-4%,-3%,13µM*
COC(=O)c1c(NC(=O)c2ccccc2N(C)S(=O)(=O)c2ccccc2)sc2c1CCCC2,-7%,-7%,25µM*
O=C1CC(N(CCc2ccccc2)C(=S)Nc2ccccc2)C(=O)N1c1ccccc1 (stereo not given),-1%,29%,-2%
O=C(NNc1ccccc1[N+](=O)[O-])Nc1ccc(Cl)c(Cl)c1,-9%,-47%,5%
Cc1cc(-c2csc(NC(=O)c3ccc(S(=O)(=O)N(C)C)cc3)n2)c(C)n1-c1ccccc1,-5%,29%,16µM*
N#Cc1c(-c2ccccc2)cc(-c2ccccc2)nc1SCC(O)CS(=O)(=O)Cc1ccccc1 (stereo not given),-2%,.,20µM*
C=CCc1c(C)nc2nc(SCC(=O)Nc3ccc(OCC)cc3)nn2c1C,8%,.,-7%
CC(=O)c1cccc(NC(=O)C(OC(=O)/C=C/c2ccc3c(c2)OCO3)c2ccccc2)c1 (stereo not given),2%,8%,10µM*
COc1ncc2nc(-c3cc(F)cc(F)c3)c(=O)n(CCc3ccccc3)c2n1,1%,.,-3%
O=C(O)c1ccncc1.O=C(O)c1ccncc1.[Cl][Pt]([Cl])([Cl])[Cl],1%,-13%,4%
CCc1ccc2[nH]c3nc(SCCN4CCOCC4)nnc3c2c1,.,-3%,.
